Compound activity deposited in PubChem by National Center for Advancing Translational Sciences (NCATS).
Tau fibril FP: tau fibrillization inhibition (FP). P10636. K18 P301L tau heparin fibrillization, Alexa594 FP, 6 h. Potency, µM (doses to about 57.7 µM), inactives show top-dose activity, negative = inhibition, usual class: inhibitors. 0.39% of 280,000 active. AID 1468; active = well fitted curve in the direction sought with a large enough effect; inconclusive = small, poorly fitted or top-dose-only effect, or another doubt; inactive = no such curve, though single readings can be large; an effect the other way counts as inactive or inconclusive; also: nearly all actives have a fitted effect of over 55% in size
Target sequence (P10636 561-689 P618L limits assumed): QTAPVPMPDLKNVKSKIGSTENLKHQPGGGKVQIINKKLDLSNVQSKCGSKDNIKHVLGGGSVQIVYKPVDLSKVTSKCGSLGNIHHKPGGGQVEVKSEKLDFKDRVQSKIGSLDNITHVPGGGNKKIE
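Compound effects on tau fibrillization are measured by Alexa 594 fluorescence polarization (ex 555, em 632 nm). K18 P301L tau is used at 15 uM with 0.24 uM labeled tracer, and 20 uM heparin induces aggregation over 6 hr at 37 C.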
KDM4E inh: blocks human JMJD2E demethylase activity. B2RXH2. JMJD2E catalytic domain, FDH-coupled NADH fluorescence (FDH is formaldehyde dehydrogenase). Potency, µM (series often up to 57.1 µM), inactives show at the top dose activity change, negative = inhibition, most hits filed as inhibitors. 1.6% of 230,000 active. AID 2147;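 also: 0% = wells with enzyme and -100% = buffer wells without enzyme; nearly all actives have a fitted effect of over 50% in size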
ALDH1A1 block: inhibitors of human aldehyde dehydrogenase 1A1; AID 1030; P00352; Potency, µM (doses to about 75.3 µM), inactives show at the highest dose activity, negative = inhibition, hits mostly inhibitors; 7.3% of 220,000 active; Purified ALDH1A1, NADH fluorescence, propionaldehyde substrate;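 also: plate controls were no enzyme wells and a reference inhibitor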
Target sequence (P00352 whole entry, looked up): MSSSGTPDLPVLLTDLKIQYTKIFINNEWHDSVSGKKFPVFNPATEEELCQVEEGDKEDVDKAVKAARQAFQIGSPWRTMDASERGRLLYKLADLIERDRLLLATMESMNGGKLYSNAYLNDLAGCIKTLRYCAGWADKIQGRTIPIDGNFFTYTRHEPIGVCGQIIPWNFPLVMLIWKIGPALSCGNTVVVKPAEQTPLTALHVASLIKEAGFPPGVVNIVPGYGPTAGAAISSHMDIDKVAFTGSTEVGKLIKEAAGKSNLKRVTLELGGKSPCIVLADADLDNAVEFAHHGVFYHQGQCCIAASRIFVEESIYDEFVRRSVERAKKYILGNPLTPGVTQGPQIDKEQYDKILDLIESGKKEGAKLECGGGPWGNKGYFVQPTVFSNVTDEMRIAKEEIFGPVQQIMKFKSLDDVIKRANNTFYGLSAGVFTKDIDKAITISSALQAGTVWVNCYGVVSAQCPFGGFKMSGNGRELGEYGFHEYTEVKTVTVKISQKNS
Tau fluor cs: counter-screen for tau fibril formation inhibitors. tau K18 P301L Alexa594 fluorescence, heparin fibrillization. Potency, µM (highest dose often 57.7 µM), without a hit: at the top dose activity change, negative = decrease. 0.93% of 280,000 active. AID 1463; active = well fitted curve in the direction sought with a large enough effect; inconclusive = small, poorly fitted or top-dose-only effect, or another doubt; inactive = no such curve, though single readings can be large; an effect the other way counts as inactive or inconclusive; also: nearly all actives have a fitted effect of over 55% in size
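Human K18 P301L tau (15 uM unlabeled plus 0.24 uM Alexa 594-labeled, final) in 100 mM sodium acetate pH 7 was mixed with compound and 20 uM heparin and incubated 6 hr at 37 C.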
Tau fibril ThT: blocks human tau fibril formation measured by thioflavin T | AID 1460 | recombinant tau K18 P301L (four-repeat tau fragment), heparin-induced fibrillization, ThT fluorescence | 2.1% of 270,000 active | P10636 | Potency, µM (doses to about 57.4 µM), for the others: at the highest dose activity, negative = inhibition, actives largely listed as inhibitors; active = well fitted curve in the direction sought with a large enough effect; inconclusive = small, poorly fitted or top-dose-only effect, or another doubt; inactive = no such curve, though single readings can be large; an effect the other way counts as inactive or inconclusive; also: nearly all actives have a fitted effect of over 55% in size
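Recombinant human tau K18 fragment […] carrying P301L, 15 uM unlabeled plus 0.24 uM Alexa 594-labeled, was fibrillized with 20 uM heparin in 100 mM sodium acetate pH 7 for 6 hr at 37 C; 30 uM ThT fluorescence read after 1 hr.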
HPGD block: inhibitors of human 15-hydroxyprostaglandin dehydrogenase (HPGD). AID 894. 4.3% of 150,000 active. Potency, µM, inactives show top-dose activity change, negative = inhibition, usual class: inhibitors. purified HPGD, NADH fluorescence kinetic, PGE2 substrate. P15428
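20 nM HPGD preincubated 15 min at room temperature with compound in 50 mM Tris-HCl pH 8, 0.01% Tween 20. Started with 1 mM NAD+ and 30 uM prostaglandin E2; NADH fluorescence (360/450 nm) read 5 times over 30-s intervals, last minus first.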
* = called active by the depositor; [ ] = dose if it differs, or a comment. Hits are enriched below; roughly 9.9% of the tested compounds scored in any of these assays. Unless noted, calls follow the shape of the dose curve; as a rule, active = well fitted inhibition curve with a large enough effect (not every such curve was filed as active); inconclusive = small, poorly fitted or top-dose-only effect, or another doubt; inactive = no such curve, though single readings can be large or run the other way. Unless noted, % is scaled to controls: 0 for no effect and ±100 for the full control effect; potency is read from the fitted curve at half-maximal effect.

For CCS(=O)(=O)N1CCN=C1SCc1cccnc1 the results were Tau fibril FP 4%, KDM4E inh -3%, ALDH1A1 block 10%, Tau fluor cs -8% and Tau fibril ThT -13%.
`COC(CN(C(=O)CCl)C(C(=O)NC1CCCCC1)c1ccc(C)cc1)OC` (centres undefined) gave Tau fibril FP 5%, KDM4E inh -1%, ALDH1A1 block inconclusive, Tau fluor cs 1%, Tau fibril ThT 1% and HPGD block -6%.
NC(=O)C12CCCC(Br)(CCC1)C2 was read as Tau fibril FP 2%, KDM4E inh 5%, Tau fluor cs 7% and Tau fibril ThT 7%.
For CC(=O)Nc1nonc1-c1nnc(SCC(=O)Nc2cc(C)cc(C)c2)n1-c1ccccc1 the results were Tau fibril FP -1%, Tau fluor cs -18% and Tau fibril ThT -10%.
`Cc1ccccc1CNC(=O)Cc1csc2ccccc12` gave Tau fibril FP 9%, Tau fluor cs -11% and Tau fibril ThT -6%.
For O=C(COC(=O)c1c2c(nc3ccccc13)CCCCC2)c1ccc(Cl)s1 the results were Tau fibril FP inconclusive, KDM4E inh 4%, ALDH1A1 block 0%, Tau fluor cs -19%, Tau fibril ThT inconclusive and HPGD block -8%.
COc1ccc(Cn2nnnc2CN2CCC(O)(c3ccccc3F)CC2)cc1 was read as Tau fibril FP 2%, KDM4E inh 4%, ALDH1A1 block 8.9µM*, Tau fluor cs -9% and Tau fibril ThT -4%.
COc1ccc(NC(=O)CC2Sc3ncnn3C2=O)cc1 (centres undefined) was read as Tau fibril FP 6%, KDM4E inh 2µM*, ALDH1A1 block 0.4µM*, Tau fluor cs -11%, Tau fibril ThT inconclusive and HPGD block 7.9µM*.
COc1ccc(-c2[nH]c3ccccc3c2SCCNC(=O)c2cc3ccccc3oc2=O)cc1 was read as Tau fibril FP 14%, KDM4E inh -12%, ALDH1A1 block 0%, Tau fluor cs 11µM*[quencher], Tau fibril ThT inconclusive and HPGD block -17%.
Screening N#Cc1ccc(CS(=O)(=O)c2nnnn2-c2ccccc2)cc1 returned Tau fibril FP inconclusive, KDM4E inh -6%, ALDH1A1 block 0.79µM*, Tau fluor cs -1%, Tau fibril ThT inconclusive and HPGD block -5%.
`Fc1ccc(NC(=S)Nc2cc(-c3ccccc3)[nH]n2)cc1Cl` gave Tau fibril FP -10%, KDM4E inh -11%, ALDH1A1 block 1.4µM*, Tau fluor cs -10% and Tau fibril ThT 6%.
Screening O=c1[nH]c2ccccc2n1CCCSc1cnc2ccccc2n1 returned Tau fibril FP -1%, KDM4E inh -3%, ALDH1A1 block -2%, Tau fluor cs -3%, Tau fibril ThT inconclusive and HPGD block -12%.
Screening CC(=O)NNC(=S)NC(=O)c1ccccc1 returned Tau fibril FP -1%, KDM4E inh inconclusive, ALDH1A1 block 18µM*, Tau fluor cs 3% and Tau fibril ThT -5%.
Screening O=[N+]([O-])c1c(NCCO)cc(N2CCN(Cc3ccc4c(c3)OCO4)CC2)c2nonc12 returned Tau fibril FP 11%, KDM4E inh 1%, ALDH1A1 block inconclusive, Tau fluor cs -5%, Tau fibril ThT inconclusive and HPGD block -29%.
CC1(C)CC(=O)C(=Cc2cn(CCC#N)nc2-c2ccc(Cl)cc2)C(=O)C1 was read as Tau fibril FP -12%, KDM4E inh -3%, ALDH1A1 block -6%, Tau fluor cs 6%, Tau fibril ThT inconclusive and HPGD block 16µM*.
`CCN(CC)c1ccc(/C=N\N2CCN(Cc3ccc(C)cc3)CC2)cc1` gave Tau fibril FP -4%, KDM4E inh -27%, ALDH1A1 block 0.79µM*, Tau fluor cs inconclusive and Tau fibril ThT inconclusive.
Cc1ccc2nc(/C(C#N)=C\c3ccc(N4CCCCC4)c([N+](=O)[O-])c3)[nH]c2c1 was read as Tau fibril FP 7%, KDM4E inh -15%, ALDH1A1 block inconclusive, Tau fluor cs -30%, Tau fibril ThT 3.2µM* and HPGD block inconclusive.
Screening CCC1CCCCN1S(=O)(=O)c1ccc(NC(=O)c2nc(SC)ncc2Cl)cc1 (centres undefined) returned Tau fibril FP -14%, Tau fluor cs inconclusive and Tau fibril ThT -4%.
Screening N#C/C(=N\Nc1cc(Cl)cc(Cl)c1)c1nnc2n1CCCCC2 returned Tau fibril FP -1%, KDM4E inh 11%, ALDH1A1 block 8.9µM*, Tau fluor cs -3%, Tau fibril ThT 0% and HPGD block 25µM*.
`Cc1ccc(NS(=O)(=O)c2ccc3c(c2)[C@H]2C=CC[C@H]2[C@@H](c2ccc(F)cc2)N3)cc1C` gave Tau fibril FP 0%, Tau fluor cs inconclusive and Tau fibril ThT inconclusive.
For COc1ccc(CSc2nc(C)cc(C)c2C#N)cc1 the results were Tau fibril FP -10%, KDM4E inh -12%, ALDH1A1 block inconclusive, Tau fluor cs -22% and Tau fibril ThT -10%.
CCOc1ccc(C2c3c(oc4ccc(C)cc4c3=O)C(=O)N2CCCN2CCOCC2)cc1 (centres undefined) was read as Tau fibril FP -9%, Tau fluor cs -4% and Tau fibril ThT -5%.
For CCSc1nnc(NC(=O)C(C(F)(F)F)C(F)(F)F)s1 the results were Tau fibril FP inconclusive, KDM4E inh -3%, ALDH1A1 block 18µM*, Tau fluor cs -21%, Tau fibril ThT 22µM* and HPGD block 3.5µM*.
`O=C1c2ccccc2C(=O)N1c1ccc(Cc2ccc(N3C(=O)c4ccccc4C3=O)cc2)cc1` gave ALDH1A1 block -1%[13.5 µM] and HPGD block 2%.
S=C(Nc1ccc(N2CCOCC2)cc1)Nc1ccc2nc(-c3ccco3)c(-c3ccco3)nc2c1 was read as Tau fibril FP inconclusive, KDM4E inh inconclusive, ALDH1A1 block 7.1µM*, Tau fluor cs 7.9µM*[quencher], Tau fibril ThT 2.2µM* and HPGD block inconclusive.
For CCC(OC(=O)c1ccco1)C(=O)NCc1ccc(C)cc1 (centres undefined) the results were Tau fibril FP 0%, KDM4E inh 3%, ALDH1A1 block -3%, Tau fluor cs -3%, Tau fibril ThT 4% and HPGD block 28µM*.
For COc1cc(/C=C2\SC(=O)N(c3cccc(Cl)c3)C2=O)cc([N+](=O)[O-])c1O the results were Tau fibril FP 2%, KDM4E inh -10%, ALDH1A1 block 0.89µM*, Tau fluor cs inconclusive and Tau fibril ThT 8.9µM*.
